T1: USP38, Q8NB14
T1 chain: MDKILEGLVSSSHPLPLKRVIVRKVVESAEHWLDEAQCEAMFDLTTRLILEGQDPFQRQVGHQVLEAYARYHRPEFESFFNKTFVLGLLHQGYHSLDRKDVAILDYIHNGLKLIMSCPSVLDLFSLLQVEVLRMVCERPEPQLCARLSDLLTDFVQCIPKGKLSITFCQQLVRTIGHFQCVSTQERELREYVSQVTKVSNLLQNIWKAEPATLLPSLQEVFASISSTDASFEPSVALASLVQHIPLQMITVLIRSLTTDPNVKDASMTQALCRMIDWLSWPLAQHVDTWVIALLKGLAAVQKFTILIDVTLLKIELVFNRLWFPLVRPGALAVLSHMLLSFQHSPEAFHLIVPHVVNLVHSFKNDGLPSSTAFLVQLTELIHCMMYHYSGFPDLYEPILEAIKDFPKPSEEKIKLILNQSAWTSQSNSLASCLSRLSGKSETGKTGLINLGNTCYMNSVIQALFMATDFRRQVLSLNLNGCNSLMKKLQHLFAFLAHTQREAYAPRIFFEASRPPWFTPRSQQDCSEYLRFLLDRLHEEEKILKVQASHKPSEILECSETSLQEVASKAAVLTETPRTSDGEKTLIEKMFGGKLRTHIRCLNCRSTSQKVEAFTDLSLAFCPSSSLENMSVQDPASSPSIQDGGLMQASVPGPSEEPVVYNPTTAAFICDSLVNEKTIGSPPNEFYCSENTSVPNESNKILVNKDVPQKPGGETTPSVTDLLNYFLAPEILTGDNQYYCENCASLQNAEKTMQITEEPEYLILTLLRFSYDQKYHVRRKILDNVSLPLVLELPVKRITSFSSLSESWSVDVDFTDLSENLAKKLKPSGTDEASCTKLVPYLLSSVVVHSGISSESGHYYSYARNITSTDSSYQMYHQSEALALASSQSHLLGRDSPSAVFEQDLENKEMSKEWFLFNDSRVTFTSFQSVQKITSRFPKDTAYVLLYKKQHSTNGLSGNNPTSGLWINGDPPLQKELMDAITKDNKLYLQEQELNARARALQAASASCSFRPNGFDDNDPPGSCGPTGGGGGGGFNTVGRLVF


Target: T1, USP38, Q8NB14
Experiment: median log2 fold change of GCK-ALFA target abundance (FLAG IP / Myc IP barcode read proportion) (log2 ratio); each designed protein is fused to an ALFA-tag nanobody in HEK293 cells to bring the named protein to FLAG-tagged glucokinase (GCK); Myc marks an untargeted standard; higher = target protein stabilised (more abundant)
Details: target protein: 3xFLAG-MCP-GCK-ALFA reporter; HEK293 landing pad (RPLP)
How it was run: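 An ALFA-nanobody-fused binder library was recombined into HEK293 landing-pad cells and induced with 2 μg mL^−1 doxycycline. Cells were transfected with a plasmid expressing a FLAG-tagged target and a Myc-tagged standard. After 48 h, lysates underwent anti-FLAG and anti-Myc immunoprecipitation, and circular RNA barcodes were reverse transcribed, amplified and sequenced. Target abundance is the per-binder median log2 ratio of FLAG to Myc barcode read proportions. Barcodes needed ≥10^−7 proportion in both replicates, binders ≥3 barcodes per replicate, and a 10^−6 pseudocount was added; the two replicates were pooled.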

Binder	median log2 fold change
usp_38_diff_out_15_91_160 (protein) LESKLQAAKGTADWAKEMREEAEELGLEEEAALLEEVRKLAEELAKLLEELIKLEKEGAPQEEIDKLRKEAKEKEKELNEAISKAVPAAARILLARQEKE	0.0652
usp_38_diff_out_15_85_157 (protein) AAEALKAEIQAKIAEAKALLAEAKALLADPAAPLAEIEAVLDAAARALGQAQALARQLRREFPEQAAFVKAANAELDALTDELTALARAAFERRAEADLA	0.104
usp_38_diff_out_16_109_168 (protein) SADEEADRLLAEAAIANFRALAADAEAELKRLEARGASPAVLKAYADLAAKAKEAAATIEAALAKGENLRETTDAQWDAVGAAAARASELRRAEARERSA	0.16
usp_38_diff_out_16_109_186 (protein) SEQAESDRLLAEAAIANFKALAADARAEAARLKAKGASQAVIDAYNALADTATAAAAALEAALAAGEDLRATLDAQWDAVGAAAAAARDLREAETAARSA	0.0614
usp_38_diff_out_16_109_184 (protein) SADEEADRLLAEASIKNFRDLSKDARAEAERLKARGASQAVIDAYNELAKTAEAAAEEIEKALEAGEDLRAVTDAQWDKVGAAAKKANDLRRAEARARTA	-0.0394
usp_38_diff_out_16_109_181 (protein) SAEEEAAREYAEAAVANFRALAADAEARLARLEARGASPEVLAAYRDLAATARAAAAALEAAIAAGEDLRAAADAQWDAVGAAAARAAEIRRAEVRRRSA	-0.515
usp_38_diff_out_15_91_162 (protein) LESKLQAARGTADYAREMQERAEELGLEEEAALLQKVRDAAEELAKLYEELIALQKAGADQAEIDKVRKEAKKLLEELNKLISEAVPAAARILLKEQERE	-0.243
usp_38_diff_out_16_109_167 (protein) SADEEAAKLLAEATIKELKALAKEAEERLKKLKAKGASEEVLAAEKKLADTAKKAAEEIEKALKKGENILETTNKKWDEVGAAAAEAAELRRAEARARSA	0.102
usp_38_diff_out_16_109_176 (protein) SAQAEADRAFAEAVVANLRALAEDAEARLARLEARGASPAVLAAYRDLADTARAAAAALEEAIAAGEDLRAIANAQWDRVGAAAARAADLLRAEVDARSA	0.125
usp_38_diff_out_16_109_166 (protein) SADEEADRLLAEAAIENFEKLAEEAKEELKKLKAKGASEEVLKAYEDLAKTAREAAEKIREALERGENLRETTREQWDKVGAKAAEASELRRAEARERSA	0.186
usp_38_diff_out_16_109_173 (protein) SQQAEGDRLFAEAAAANFRSLAEDAEAALARAKERGASPEVLAALQDLADTAKAAADTIEKTIADGGDLRATTDAQWDAVGAAAARADAIRRAEARARSD	-0.0935
usp_38_diff_out_15_91_161 (protein) LESKLQAAEGTADYAKEMKAEAEKLGLEEQAKKLQEVADAAKKLAELYKKLIKLEKEGAPKEEIEKVRKEAKKLEEELNKLISEAVPYMAEILLKKQEKE	-0.0204
usp_38_diff_out_16_109_180 (protein) SAEAEADKAYAEAVIANLEALAKAAEAELKKLKARGASPEVLAAYQALRDTAKAAAATLKAALAAGEDLRAIADAQWDAVGAAAAAAAALRRAEVAARSA	-0.191
usp_38_diff_out_15_91_164 (protein) MSSKTIATKGTRDYLKDAAAEAKELGLEETAKALEEAAALADQLLDLLEQLEKAEKEGADQAEIDKLRKEAKELDAKLNEKISELVPGLAELEQKRIERE	0.19
usp_38_diff_out_15_85_154 (protein) EAEELKREIEEEIRRAEELLAEAEALLADPAAPLEEIEAVLDEAARALGRAEALARELRRRFPEYREYVKEVLERLDELTDRLLALETEAFERRAEEDLA	-0.0616
usp_38_diff_out_16_109_174 (protein) SAQEEADREYALAVIENLKKLAKEAEEELKKLKARGASEEVLKAYEELAKTAKEAAKALEEALKAGEDLRAIANEKWDEVGKKAAEAAELLREEVRRRSA	-0.105

Binder	median log2 fold change
usp_38_diff_out_15_85_155 (protein) EAEELKREIEREIEEARRLLEEARALLADPAAPLAAIREVLDRAAEALGRAEALARELRRRFPEYREFVKKALEELDRLTDELERLAREAFEREADALAA	0.127
usp_38_diff_out_16_109_177 (protein) SAQEEADREYAEAVIKNLKELAKEAKERLKKLEEKGASEEVLKAYKELAETAKKAAERLEKALKAGEDLRKIADEEWDKVGAAAAKAAEILREEVRKKSE	0.0634
usp_38_diff_out_16_109_182 (protein) AAEEEAARLLAEASIANFEALAEEARAQLAKAQARGASPEVLAALQDLADTARAAAAAIRRALEAGEDLRAVTDAQWDAVGAAAARANRLREAETDARSA	0.0957
usp_38_diff_out_16_109_185 (protein) AAQREADRALAEAAIANFRALAAEARARAAALRARGAPQAVIDAYDDLAATADAAAAALEAALAAGEDLRAAVDREWDAVGAAAAAAEALRRAATAARSA	-0.358
usp_38_diff_out_16_109_172 (protein) SADAEADRLLAEAAIENLRALAEEARRELERLEAKGASEEVLAAYRALAETAEAAAATIEAALAAGKDIRATTDAQWDAVGAAAARASELREAEARARSA	-0.0926
usp_38_diff_out_16_109_171 (protein) SADEEADRLLAEAAIRNLRALAEAAEAELEKLEARGASPEVLAAYRDLAELARRAAEEIERALEEGRDLRETTDREWDRVGAAAARAAELRRAEARRRSA	-0.352
usp_38_diff_out_16_109_170 (protein) SQDEEADRLLAEATIENLKALAEEAKERLKKLEAKGASAEVLKAYKDLAETAKKAAEEIKEALKKGENIRETTDKKWDEVGKAAAAASEARRAEARARSA	0.177
usp_38_diff_out_16_109_169 (protein) SADEEADRLLAEAAIANFRALAEEARARLARLKARGASPAVLAAHQALADTAEAAAAEIEAALAAGENLRETTDRQWDAVGAAAAAASAALRAEARARSA	-0.16
usp_38_diff_out_15_91_163 (protein) MSSRTIATEGTLKRLKEDAELARELGLEETAKKAEEAAKLAEELLKLLKEREKAIKAGAPKEEIEKLRKEAKKKEKELNEKLSELVPDWAELELKRIEKE	0.082
usp_38_diff_out_16_109_179 (protein) SAQAEADRAFAEAAIANFEALAADAEAELARLKARGASPEVLAAYQALADTARAAAAALRAALAAGEDLRAATNAKWDEVGAKAAEAAELRRAEVRRRSA	-0.0762
usp_38_diff_out_16_109_183 (protein) SADEEAARLLAEASIKNFRNLAKEAQAALAKAQARGASADVLAALQDLADTAKAAAERIEKAIKEGKDLLAVTNAEWDAVGAAAARARELREAETRARSA	-0.397
usp_38_diff_out_15_91_159 (protein) LESKLEAARGVAAWAEEMAARARELGLEEEAALFEEVAAAARELAELLEKIIKLKKEGADPKEIEAARKEAKAAEARLNELLSRAVPAAARVLLAEQERE	-0.149
usp_38_diff_out_15_85_156 (protein) EAEKLKEEIERKIKEAEKLLKEAKKLLADPKAPLEEIRKVLDKAAEALGEAEKLARELRRKFPEEREYVKEVLKRLDKLVDELEKLAREAFEREADALLA	-0.0522
usp_38_diff_out_16_109_178 (protein) SAEDEANVEYAKAVIENLEKLAEEAEAELKRLQARGASAEVLAAYQKLADLAKEAAERLKKALAEGKDLRAIADEEWDRVGAAAAEAAELRQQEVRARSA	0.375
usp_38_diff_out_16_109_165 (protein) SQDEEADRLLAEAAIANLKALAKEAKEELKKLKARGASPEVLAAYQKLADTAEAAAKAIEAALKAGKNLRETTDKQLDAVGAAAAAASALRRAEARERSA	0.0224
usp_38_diff_out_16_109_175 (protein) SAQAEADRAFAEAAIANFRSLAADARARLARLEARGASPEVLAAYADLAATATAAAAALEAALAAGEDLRAAANAAWDAVGAAAARAARLLQEEVRRRSA	-0.756

Reference: the supplement of paper PMC12632987
